From PubChem BioAssay
Shown are actives, neighbours in structure and some others; about 12% of the full set was active somewhere.
AMA1-RON2 inh = qHTS for Inhibitors of AMA1-RON; Towards Development of Antimalarial Drug Lead: Primary Screen; Plasmodium falciparum AMA1 (3D7) - RON2 peptide interaction; AlphaScreen AMA1-biotinylated RON2 peptide binding; Potency, µM (top dose mostly 58.2 µM), for the others: top-dose activity change, negative = inhibition, actives largely listed as inhibitors; 0.2% of 360,000 active; AID 720542, 2013;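 further: 0% = vehicle wells and -100% = peptide control; nearly all actives have a fitted effect of over 45% in size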
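AMA1 (3D7) with his tag at 25 nM final met compounds first, then biotinylated RON2 peptide at 25 nM; detection used donor plus acceptor beads, 10 µg/mL apiece, read by AlphaScreen after 30 min at room temperature.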
SARS PLpro yeast = qHTS of Yeast-based Assay for SARS-CoV PLP; S. cerevisiae expressing SARS-CoV PLpro, growth rescue; Potency, µM (top dose mostly 32.9 µM), for the others: at the top dose activity, positive = growth rescue, actives largely listed as activators; 0.19% of 330,000 active; AID 485353, 2010; calls by dose curve; further: 0% is about no effect; nearly all actives have a fitted effect of over 55% in size
Pf growth 96h = Primary qHTS for delayed death inhibitors of the malarial parasite plastid, 96 hour incubation. Potency, µM (doses to about 28.7 µM), for the others: at the top dose activity change, negative = inhibition, hits mostly inhibitors. 6.9% of 320,000 active. P. falciparum luciferase reporter growth, 96 h. AID 504834, 2011; further: on the % scale 0 is the no-effect control and ±100 the full control effect
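Plates of compound plus infected erythrocytes (2% hematocrit, 0.05% parasitemia final) incubate 96 hours, 37 C, 5% CO2. Detection reagent added; reduced luminescence from the parasites' luciferase reporter flags inhibition.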
Pf growth 48h = Primary qHTS for delayed death inhibitors of the malarial parasite plastid, 48 hour incubation. P. falciparum luciferase growth in erythrocytes, 48 h. Potency, µM (highest dose often 28.7 µM), inactives show at the top dose activity change, negative = inhibition, actives largely listed as inhibitors. 5.9% of 310,000 active; further: on the % scale 0 is the no-effect control and ±100 the full control effect
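First compound was added to culture medium, then infected red cells at 0.1% parasitemia and 2% hematocrit (final). After incubation at 37 C under 5% CO2, luciferase detection reagent was dispensed and light output recorded.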
HCV inh = qHTS Assay for Inhibitors of Hepatitis C Virus (HCV) | AID 651820, 2012 | Potency, µM (series often up to 41.8 µM), without a hit: top-dose activity change, negative = inhibition, usual class: inhibitors | 3.4% of 340,000 active | Huh7.5.1 HCVcc-Cre infection, luciferase reporter, 44 h; further: on the % scale 0 is the no-effect control and ±100 the full control effect
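Infectious HCVcc-Cre (~0.5 moi) was added to cells just after compound, with cells seeded 4 h earlier at 1,000 per well. Luciferase activity after 44 h culture reported infection; substrate was incubated 15 min at room temperature before reading.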
NS1 inh = qHTS Assay for Inhibitors of Influenza NS1 Protein Function | 0.4% of 270,000 active | Potency, µM (highest dose often 46.1 µM), for inactives: at the top dose activity, positive = more growth; calls by dose curve; further: actives are rising curves; nearly all actives have a fitted effect of over 50% in size
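S. cerevisiae expressing influenza A NS1, grown in glucose, washed, then diluted 1:100 into pH 6.0 -URA galactose medium with 23 nl compound. Growth recovery read as OD600; NS1-free strain serves as control.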
An asterisk follows results filed as active; ? = inconclusive; nt = no result shown; [ ] = remark or other dose. Unless noted, the call rests on the fitted dose curve; in most records, active means well fitted curve in the direction sought with a large enough effect; inconclusive means small, poorly fitted or top-dose-only effect, or another doubt; inactive means no such curve, though single readings can be large; an effect the other way counts as inactive or inconclusive. Potency means the concentration at half of the fitted maximal effect.

SMILES | AMA1-RON2 inh | SARS PLpro yeast | Pf growth 96h | Pf growth 48h | HCV inh | NS1 inh
Cc1ccc(C)c(Cn2c3ccccc3c3cnn(CC(=O)NCCN4CCOCC4)c(=O)c32)c1 | -0.5% | -2.7% | 9.28µM* | ? | -27.6% | 0.6%
CN(CCO)C1=NS(=O)(=O)c2cc([N+](=O)[O-])ccc21 | -2.1% | 4.1% | -27.0% | 4.15µM* | ? | nt
CCOc1ccc(CCNC(=O)CS(=O)(=O)Cc2nc(-c3ccccc3F)oc2C)cc1 | 2.3% | 9.4% | ? | -19.4% | 10µM* | 12.1%
COCCNC(=O)c1cc2oc3ccccc3c2n1C | -14.1% | -12.7% | nt | 144.1% | 12.6µM* | -47.0%
COc1ccc(N(C(=O)c2ccco2)C(C(=O)NC2CCCC2)c2ccc(N3CCOCC3)cc2)c(OC)c1 (stereo unspecified) | 17.4% | -3.2% | 0.0% | ? | 3.6% | 1.1%
COC(=O)[C@@]1(Cc2ccc(F)cc2)[C@H]2c3cc(C(=O)N(C)C)n(CCF)c3C[C@H]2CN1C(=O)c1ccccc1 | 0.1% | nt | nt | nt | nt | nt
CCOc1ccc(C2C(C#N)=C(N)SC(N)=C2C#N)cc1OCC | 1.3% | -1.2% | 1.8% | ? | 0.2% | -10.2%
COc1cc(Cl)cc(/C=N/NC(N)=O)c1O | 87.4% | 0.1% | 14.2% | 20.0% | 3.7% | -1.9%
CC(C)NC(=O)c1ccc(CSCc2ccccc2Cl)o1 | -5.7% | -3.3% | 4.65µM* | 1.47µM* | ? | -11.3%
C[C@@H]1CN([C@@H](C)CO)S(=O)(=O)c2ccc(Br)cc2O[C@@H]1CN(C)C(=O)c1ccccn1 | 3.8% | nt | nt | nt | nt | nt
CC(=O)Nc1nonc1-c1nc2ccccc2n1Cc1ccccc1 | 18.7% | 1.9% | nt | 11.7µM* | ? | 6.3%
Cc1ccc(NC(=O)c2cccc(C(F)(F)F)c2)cc1NC(=O)c1[nH]cnc1C(N)=O | 94.3% | 4.1% | 26.6% | 30.6% | 4.4% | nt
O=C(Cn1cnc2ccccc21)Nc1ccc(SC(F)F)cc1 | 1.8% | -0.2% | -6.4% | -24.6% | 8.91µM* | nt
c1cncc(CNc2ncnc3sccc23)c1 | 0.7% | -1.1% | 27.1% | 13.5% | -28.0% | nt
O=C1CCN(Cl)C(=O)N1Cl | 3.8% | nt | nt | nt | nt | nt
COc1cccc(CN2CC(C(=O)N(C)CCCC3CCCC3)CCC2=O)c1 (stereo unspecified) | 1.1% | 4.8% | -14.6% | -20.6% | -3.0% | -4.1%
O=C(C[n+]1cccc(NC(=O)c2ccccc2)c1)c1cccc([N+](=O)[O-])c1 | 4.1% | 19.3% | ? | ? | ? | nt
Cc1cccn2c(=O)c3cc(C(=O)NC4CCCC4)c(=N)n(Cc4ccc(F)cc4)c3nc12 | 8.9% | 14.8% | ? | ? | 11.2µM* | -4.4%
CC(Sc1nnc2ccccn12)C(=O)Nc1ccc2c(c1)OCO2 (stereo unspecified) | -7.7% | -0.5% | 24.5% | 22.1% | 4.9% | -1.0%
CSc1ncccc1C(=O)N1CCCC(CCC(=O)NCc2ccc(F)c(F)c2)C1 (stereo unspecified) | -5.6% | -0.2% | ? | ? | 16.9% | -1.1%
COc1ccc(N2C(=O)N3[C@H](c4ccc(Cl)cc4)[C@@H]4C(=O)N(C5CCCCC5)C(=O)[C@@H]4[C@]3(C)C2=O)cc1 | -8.1% | 7.0% | 2.33µM* | ? | 3.7% | ?
CC1CN(N=Cc2ccc([N+](=O)[O-])o2)C(=N)O1 (stereo unspecified) | -0.7% | nt | nt | nt | ? | nt
CC(C)n1c(N2CCCC2)nc2c1c(=O)[nH]c(=O)n2C | 2.6% | -0.2% | 7.6% | 8.4% | 3.5% | 7.5%
COC(=O)CCCC1=CC2=CC(=O)C(C)(OC(=O)c3cccs3)C(=O)C2=CN1Cc1ccccc1 (stereo unspecified) | 13.6% | 3.6% | ? | 13.1µM* | -11.2%[8.37 µM] | ?
COc1cc(/C=C/C(=O)c2ccc3c(c2)OCCO3)cc(Br)c1OCC(=O)N(C)C | -2.9% | -7.2% | ? | ? | 7.08µM* | -7.6%
SMILES | AMA1-RON2 inh | SARS PLpro yeast | Pf growth 96h | Pf growth 48h | HCV inh | NS1 inh
CCOC(=O)COc1ccc(S(=O)(=O)NCc2ccncc2)cc1 | 11.7% | 2.4% | -2.2%[5.75 µM] | 8.7% | 14.0% | 19.2%
Nc1nc2n(n1)C(=O)CC(c1ccccc1)N2 (stereo unspecified) | 12.0% | 0.5% | 9.28µM* | 15.8% | -3.8% | nt
Cn1cnnc1SCC(=O)Nc1cccc(C(=O)O)c1 | 4.1% | 5.7% | 13.9% | nt | 12.0% | 1.8%
CNC(=O)c1c(C)noc1C | -5.2% | -0.9% | 4.6% | 17.4% | 12.6% | nt
O=C(CN1C(=O)/C(=C/c2ccc(C(F)(F)F)cc2)Sc2ccccc21)NCCCN1CCOCC1 | -2.7% | -1.1% | -23.1% | 0.2% | 11.2µM* | -4.7%
CCc1cccc(OCC2Cn3c(nc4c3c(=O)[nH]c(=O)n4C)O2)c1 (stereo unspecified) | 5.4% | 0.8% | 11.7µM* | 5.1% | -15.9% | -8.7%
COc1ccc(Cl)cc1NC(=O)C(C)N1CCN(C/C=C/c2ccccc2)CC1 (stereo unspecified) | ? | -0.6% | 11.7µM* | nt | ? | -3.3%
COC(=O)[C@@]1(Cc2ccc(F)cc2)[C@H]2c3cc(C(=O)N(C)C)n(Cc4ccc(OC(F)(F)F)cc4)c3C[C@H]2CN1C(=O)c1ccccc1 | nt | 4.1% | 2.33µM* | 1.85µM* | -2.0%[8.37 µM] | ?
CCC1=C(OC(=O)N(CC)CC)N2C(=O)OC(=NCC(=O)OC)[C@]2(Cc2ccccc2)[C@H]2C1=CC[C@H]1C(=O)NC(=O)[C@H]12 | 9.4% | 0.4% | ? | ? | 28.0%[8.37 µM] | -5.4%
CCN(CC)S(=O)(=O)c1ccc(C(=O)C(C#N)c2ccccn2)cc1 (stereo unspecified) | 31.9% | 0.3% | 21.0% | ? | 10µM* | -3.5%
Cc1ccc(S(=O)(=O)N2CCC(=O)N(C(COCc3cccc(C(F)(F)F)c3)Cc3ccccc3)CC2)cc1 (stereo unspecified) | -7.1% | -8.9% | 6.57µM* | ? | 10µM* | 27.8%
Cc1ccccc1NC(=O)c1cccnc1 | 5.8% | 4.6% | 25.1% | 27.5% | 4.9% | 9.8%
COc1ccc(-n2nc3c(N4CCC(C(=O)NCc5ccco5)CC4)nnc(C)c3c2C)cc1 | -3.2% | nt | 44.6% | ? | 3.4% | 4.6%
Cc1oc(-c2ccccc2F)nc1CSCC(=O)NC1CCCC1 | 1.8% | 0.1% | 1.47µM* | 4.2% | ? | -2.7%
COc1ccc(S(=O)(=O)N2CCCC2CNC(=O)C(=O)NCc2ccccc2Cl)cc1 (stereo unspecified) | -6.5% | 2.1% | 9.28µM* | ? | ? | nt
O=C(Cc1ccccc1)NCC(=O)Nc1cccc(Cl)c1 | 8.7% | -14.0% | 30.4% | -1.2% | 10.9% | 6.4%
CCc1nnc(NS(=O)(=O)c2ccc(NC(=O)c3ccc(Cl)cc3)cc2)s1 | -11.9% | -4.5% | ? | ? | 24.1% | nt
